Screening data deposited in PubChem by National Center for Advancing Translational Sciences (NCATS).
G9a inh: qHTS Assay for Inhibitors of Histone Lysine Methyltransferase G9a; Histone-lysine N-methyltransferase EHMT2 (Homo sapiens), Q96KQ7; G9a H3K9 monomethylation, AlphaScreen, 2 h; Potency, µM (doses to about 102 µM), actives largely listed as inhibitors; actives 8.8% (n = 350,000); AID 504332, 2011; also: nearly all actives have a fitted effect of over 75% in size
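Signal arises when biotinylated H3K9 peptide, once monomethylated, bridges streptavidin donor and antibody-captured acceptor beads. Enzyme at 20 nM was preincubated 15 min with test compounds; peptide 500 nM and SAM 20 uM then reacted for 2 h.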
HP1b chromo inh: HTS for Inhibitors of HP1-beta Chromodomain Interactions with Methylated Histone Tails; Chromobox protein homolog 1 (Homo sapiens), P83916; AlphaScreen HP1-beta / biotin-H3K9me3 peptide binding; Potency, µM (highest dose often 114 µM), most hits filed as inhibitors; actives 0.56% (n = 390,000); also: nearly all actives have a fitted effect of over 70% in size
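Compound inhibition of the preformed complex between 50 nM HP1-beta and 50 nM biotinylated H3K9me3 peptide was read by AlphaScreen. Buffer was PBS pH 7.4 with 0.01% Tween-20. Incubations ran 30 min at room temperature, with 10 ug/mL donor/acceptor beads.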
BAZ2B block: qHTS Assay for Inhibitors of BAZ2B; AID 504333, 2011; Potency, µM (doses to about 114 µM), usual class: inhibitors; AlphaScreen BAZ2B-H3K14Ac peptide displacement; Bromodomain adjacent to zinc finger domain protein 2B (Homo sapiens), Q9UIF8; actives 4.4% (n = 360,000); also: nearly all actives have a fitted effect of over 60% in size
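Complex of BAZ2B and biotin-H3K14Ac (50 nM apiece) forms over 30 min at RT, then faces library compounds up to 110 uM for another 30 min; AlphaScreen beads added, 20 min dark incubation, luminescence read.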
GLS inh: qHTS for Inhibitors of Glutaminase (GLS). Glutaminase kidney isoform, mitochondrial (Homo sapiens), O94925. GLS enzymatic activity, qHTS titration. Potency, µM (doses to about 45.5 µM), hits mostly inhibitors. actives 0.21% (n = 410,000)
Target sequence (O94925 whole entry, looked up, canonical isoform): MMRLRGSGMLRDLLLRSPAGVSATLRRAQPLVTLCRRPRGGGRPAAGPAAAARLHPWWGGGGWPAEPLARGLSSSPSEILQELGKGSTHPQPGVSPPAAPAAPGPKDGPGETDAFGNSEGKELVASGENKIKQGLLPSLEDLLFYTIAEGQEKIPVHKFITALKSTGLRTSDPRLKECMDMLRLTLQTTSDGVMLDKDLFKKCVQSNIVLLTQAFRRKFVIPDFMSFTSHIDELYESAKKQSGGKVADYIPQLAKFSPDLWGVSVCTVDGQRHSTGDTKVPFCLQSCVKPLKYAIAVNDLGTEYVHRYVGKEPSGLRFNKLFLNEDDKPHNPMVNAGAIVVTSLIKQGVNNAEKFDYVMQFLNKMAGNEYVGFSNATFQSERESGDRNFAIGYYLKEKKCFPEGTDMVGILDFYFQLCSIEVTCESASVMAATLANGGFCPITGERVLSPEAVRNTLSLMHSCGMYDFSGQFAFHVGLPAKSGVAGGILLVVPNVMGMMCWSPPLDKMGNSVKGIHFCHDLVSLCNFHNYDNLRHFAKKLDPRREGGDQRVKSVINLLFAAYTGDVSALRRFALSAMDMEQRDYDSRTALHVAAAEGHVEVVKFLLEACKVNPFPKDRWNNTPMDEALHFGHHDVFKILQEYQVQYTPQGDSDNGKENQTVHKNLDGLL
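Glutamate formation by hKGA was monitored fluorometrically using coupled glutamate oxidase, HRP and Amplex Red. Substrate was added as 1 mM L-glutamine solution; incubation was 30 min at RT after an initial read.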
JMJD2A Tudor inh: qHTS Assay for Inhibitors of JMJD2A-Tudor Domain; AlphaScreen JMJD2A-Tudor / H3K4me3 peptide binding; AID 504339, 2011; actives 4.4% (n = 390,000); Lysine-specific demethylase 4A (Homo sapiens), O75164; Potency, µM (top dose mostly 114 µM), most hits filed as inhibitors; also: nearly all actives have a fitted effect of over 50% in size
Numbers stand for hits; n = inactive; u = inconclusive; x = not tested or not shown; ! = not confirmed by another sample; [ ] = remark or other dose. Rows were chosen to be rich in hits. Some 10% of all compounds tested hit in one or more screens of this group. Calls follow the shape of the dose curve; as a rule, active = well fitted curve in the direction sought with a large enough effect; inconclusive = small, poorly fitted or top-dose-only effect, or another doubt; inactive = no such curve, though single readings can be large; an effect the other way counts as inactive or inconclusive.

SMILES	G9a inh	HP1b chromo inh	BAZ2B block	GLS inh	JMJD2A Tudor inh
COc1ccc(CCC(=O)N2CCN(S(=O)(=O)c3cccs3)CC2)cc1	45µM	n	n	n	n
O=C(O)Cn1c(-c2ccccn2)nc2ccccc21	u	n	n	n	50µM
COc1ccc(CN2CCNC(=O)C2CC(=O)N(C)CCCN2CCOCC2)cc1C (stereo unspecified)	n	n	n	n	n
COc1ccc(NS(=O)(=O)c2ccc(N3CCCC3)c(NC(=S)Nc3cccc(S(=O)(=O)N(C)C)c3)c2)cc1	1.6µM	x	u	x	x
Cc1ccc(S(=O)(=O)NCCC(=O)Oc2ccc3ccc(=O)oc3c2)cc1	n	n	n	n	n
CC1CC(C)CN(S(=O)(=O)CCNC(=O)c2ccc3c(c2)OCO3)C1 (stereo unspecified)	n[0.501 µM]	n	n	n	n
CCOC(=O)C1(Cc2cccc(Cl)c2)CCCN(C(=O)c2cn[nH]c2)C1 (stereo unspecified)	x	n	n	n	n
OC(COCC1COc2ccccc2O1)CN1CCN(c2ccccc2)CC1 (stereo unspecified)	n[0.501 µM]	n	79µM	n	u
CCCC(=O)N1CCC1(C)C(=O)Nc1ccc2nccnc2c1 (stereo unspecified)	x	x	x	n	x
O=S(=O)(NCCc1nnc2ccc(SCc3cccc(Cl)c3)nn12)c1ccccc1	n	n	n	n	n
C=CCc1cccc(OC)c1OCCOCCn1ccnc1	u	u	35.5µM	n	5.01µM
CCOc1ccc(OCCC(=O)N(CC(=O)Nc2ccccc2C(F)(F)F)Cc2ccco2)cc1	45µM	n	50µM	n	n
Cc1ccc(NS(=O)(=O)c2ccc3[nH]c(=O)[nH]c3c2)cc1C	x	x	x	x	n
O=C1CC(N2CCN(c3ccc(O)cc3)CC2)C(=O)N1c1ccc2c(c1)OCO2 (stereo unspecified)	16µM	u	n	n	u
COc1ccc(N/N=C(/C#N)S(=O)(=O)c2nsc(C)c2C#N)cc1	u	n	u	n	u
COC(=O)C1=COC(OC2OC(CO)C(O)C(O)C2O)C2C1C=CC2(O)CO (stereo unspecified)	n[12.7 µM]	20µM	28µM	u	35µM
Cc1cc(C)nc(-n2nc(C)c(Sc3ccc(F)cc3)c2N)n1	50µM	n	n	n	u
Cc1ccc(SC[C@H](C)CN2CC[C@H](C(C)(C)C)CCC2=O)cc1	x	n	n	n	n
COc1ccccc1N1CCN(c2nc(C)nc3c2oc2ccccc23)CC1	40µM	n	50µM	n	45µM
CC(C)(C)NC(=O)COc1ccc(CNCc2ccccn2)cc1	x	n	50µM	n	56µM
O=C(NCc1ccccc1)c1ccc2c(c1)sc1nc(-c3ccc(F)cc3)cn12	n	n	n	n	n
CC(C(=O)OCC(=O)c1ccccc1)N1C(=O)c2ccccc2C1=O (stereo unspecified)	n	n	n	n	n
CSc1ccc(-c2nc(O)c3cnccn23)cc1	40µM	n	n	n	n
CCCCN(CC)CCCNC(=O)c1cc2c(=O)[nH]c3ccccc3c2n1C	n	n	x	n	n
Cc1ccccc1NC(=O)CN1C(=O)S/C(=C\c2ccc(-c3cc(C(=O)O)ccc3C)o2)C1=O	5.01µM	39.8µM	14.1µM	n	22.4µM
SMILES	G9a inh	HP1b chromo inh	BAZ2B block	GLS inh	JMJD2A Tudor inh
COc1ccc(-n2c(CN3CCN(c4ccccc4)CC3)nc3ccc([N+](=O)[O-])cc3c2=O)c(OC)c1	39.8µM	u	n	n	u
N#C/C(=N\Nc1cccc(C(F)(F)F)c1)C(=O)c1csc(-c2cccnc2)n1	u	n	28µM	u	u
O=C(O)c1ccccc1NS(=O)(=O)c1ccc(N/N=C/c2cccc(O)c2O)c([N+](=O)[O-])c1	x	u	x	n	20µM
Nc1nc(CSC(=S)N2CCN(c3ccccc3)CC2)nc(Nc2ccccc2)n1	44.7µM	n	u	n	u
CCc1nnc(NC(=O)C2CC(=O)N(CCc3ccc(F)cc3)C2)s1 (stereo unspecified)	u	n	n	n	n
CCCCN1C(=O)C(C#N)CC2=C1CC(C)(C)CC2=O (stereo unspecified)	x	n	x	n	n
CC(OC(=O)c1cc(=O)[nH]c2ccccc12)C(=O)N1C(C)CCCC1C (stereo unspecified)	n[2.33 µM]	n	n	n	18µM
COc1ccc(N=Nc2c(N)n[nH]c2N)cc1	x	n	u	n	u
COc1ccc(O[C@H]2C=C[C@@H](c3ccccc3)O[C@@H]2CO/N=C(\C)CCC(=O)OC[C@H]2O[C@H](c3ccccc3)C=C[C@@H]2Oc2ccc(OC)cc2)cc1	44.7µM	x	u	x	x
Cc1ccc(C(=O)N2CCCC(Nc3ccc(F)cc3)C2)cc1C (stereo unspecified)	n	n	u	n	n
COc1ccccc1C1NC(c2ccc3c(c2)OCO3)=CC(c2cc(Br)ccc2O)N1 (stereo unspecified)	x	n	x	x	n
O=[N+]([O-])c1ccc(/C=N/n2cn[nH]c2=S)cc1	7.9µM	n	n	n	7.1µM
CCN1CC(CN(C)Cc2cn(-c3ccc(C)cc3)nc2-c2cccc(C)c2)CC1=O (stereo unspecified)	x	n	u	n	u
COc1cccc(-n2c(SCC(=O)N3CCc4ccccc43)nc3c([nH]c4ccccc43)c2=O)c1	n	n	n	n	n
CCc1nn(CC(=O)N2CCC(C)CC2)c(=O)c2cc3occc3n12	n	n	n	n	n
O=C(c1csnn1)N1CCC2(CCCN(Cc3cc(C(F)(F)F)cc(C(F)(F)F)c3)C2)CC1	n[12.7 µM]	x	x	x	x
CCOC(=O)c1sc(SCC(=O)Nc2ccc(N(C)C)cc2)nc1N	11µM	u	45µM	n	u
C=CCn1c(N)c(C(=O)N2CCN(C)CC2)sc1=S	n	n	n	n	n
COc1ccc(Cc2c(C(C)(C)C)nc3c(C)cc(Br)cn23)c(C)c1	x	x	x	n	x
CCc1ccccc1NC(=O)c1cn(C)c(=O)c2ccccc12	n	n	n	n	n
N=C1C(c2ccccc2)=C(O)CN1c1cccc(S(=O)(=O)N2CCOCC2)c1	n	n	n	n	20µM
COc1cc2c3cc1OCc1c(O)c(OC)cc4c1C(Cc1ccc(cc1)Oc1cc(ccc1O)CC3N(C)CC2)N(C)CC4 (stereo unspecified)	x	n	x	x	n
CN(c1ccccc1)c1ccc(/C=C/[N+](=O)[O-])cc1	u	n	n	n	u
CC(=O)CC1OC(=O)C(Br)=C1NCc1ccccc1 (stereo unspecified)	35.5µM	n	n	n	n
O=[N+]([O-])c1cccc2ccc(/C=C/c3ccc(Cl)cc3)nc12	79.4µM	n	n	n	u
O=C(CN1CCCCCC1)Nc1nc2ccccc2s1	x	u	x	n	22.4µM
